Experimental data from PubChem BioAssay (NCI).
The panel holds about 83,000 compounds, 20% with a hit somewhere; the sample as a whole holds those more often.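 Each cell line was grown in a 96-well plate and treated with one concentration of compound for 48 hours. Values below 10 were considered active.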 Activity calls are given as the source filed them.

What follows are molecules tested on M14 melanoma (assay: NCI-60 one-dose screen, 48 h (100 = growth as untreated, 0 = no growth, -100 = all killed)). Conditions: 10 µM.
With `O=C(/C=C/c1ccc(Cl)cc1)c1nc2ccccc2n1Cc1ccc(F)cc1` the growth was 16.1% (inactive). In the case of `CC1=C(CCC=O)C2=C(C)C3(CC3)[C@@](C)(O)C(=O)C2=C1`, the growth was -56.8% (active). `O=C(NC([Se])=NC1CCCCC1)c1ccc2c(c1)OCO2` was tested, and the growth was 60.2% (inactive). In the case of `C[C@H]1[C@H](OC(=O)CCC(=O)N(CCCc2cn(-c3ccc(C#N)cc3)nn2)CCNc2ccnc3cc(Cl)ccc23)O[C@@H]2OC3(C)CC[C@H]4[C@H](C)CC[C@@H]1[C@@]24OO3`, the growth was 48.1% (inactive). In the case of `C[C@H]1[C@@H](Oc2ccc(-c3cn(-c4ccnc5cc(Cl)ccc45)nn3)cc2)O[C@@H]2OC3(C)CC[C@H]4[C@H](C)CC[C@@H]1[C@@]24OO3`, the growth was 31.8% (inactive). For `COc1ccc(/C=C/C(=O)c2nc3ccccc3n2Cc2ccc(Br)cc2)cc1`, the growth was 72.5% (inactive). With `COC(=O)CCn1c(-c2ccc(-n3cc(-c4ccc(O[C@H]5O[C@@H]6OC7(C)CC[C@H]8[C@H](C)CC[C@@H]([C@H]5C)[C@@]68OO7)cc4)nn3)cc2)nc2ccccc21` the growth was 25.4% (inactive). For `C[C@H]1[C@H](OC(=O)CCC(=O)N(CCCc2cn(-c3ccc([N+](=O)[O-])cc3)nn2)CCNc2ccnc3cc(Cl)ccc23)O[C@@H]2OC3(C)CC[C@H]4[C@H](C)CC[C@@H]1[C@@]24OO3`, the growth was 45.3% (inactive).
